# High-throughput results deposited in PubChem by several laboratories.
# IDE inh: human IDE inhibitors in live cells, primary screen, fluorescence polarization, HEK cells, FAbetaB substrate | FAbetaB cleavage | inhibition, % at 5.59 µM | 320,000 compounds, 0.41% hits | AID 434962, 2010;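 active = percent inhibition above the average of all tested compounds plus 3 SD, set per screening campaign, cut at about 16% in these data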;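 note: IDE supplied by intact live HEK cells; FP after avidin binding of uncleaved biotin substrate so inhibition keeps polarization high; 0% = DMSO wells and 100% = 60 µM reference IDE inhibitor Ii1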
# ALR inh: inhibitors of human ALR sulfhydryl oxidase, primary screen, biochemical, H2O2 detection, HRP-luminol luminescence, single point. 290,000 compounds, 3.8% hits. purified ALR, DTT oxidation. inhibition, % (test concentration not listed). FAD-linked sulfhydryl oxidase ALR (Homo sapiens), P55789;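 active = mean replicate inhibition above about 79%, with every replicate also reaching it, limit read from the data; inconclusive = only one of the two criteria met; inactive = mean below limit and not every replicate reaching it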
# Target sequence (P55789 whole entry, looked up): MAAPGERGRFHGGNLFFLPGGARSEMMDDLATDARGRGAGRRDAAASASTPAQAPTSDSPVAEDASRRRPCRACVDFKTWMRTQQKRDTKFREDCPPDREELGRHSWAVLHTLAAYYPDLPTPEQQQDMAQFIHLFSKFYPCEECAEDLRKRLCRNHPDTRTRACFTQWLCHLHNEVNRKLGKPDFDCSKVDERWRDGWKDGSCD
# CaV13 ICDI inh: Disruptors of the CACNA1D IQ motif to Ca2+-dependent inactivation inhibitor domain association, primary screening, Förster resonance energy transfer in intact living …; inhibition, % at 12.3 µM; HEK cells, CFP/YFP FRET ICDI-IQ, plate reader, 10 min; percent FRET-ratio fall versus neutral wells; 340,000 compounds, 0.098% hits; AID 743397;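 active = mean replicate inhibition of at least 30% and at least 1% of replicates passing that level; inconclusive = only one of the two criteria is met; inactive = neither criterion is met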;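 note: 0% = median of the neutral control wells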
# PfM18AAP inh-1: PfM18AAP inhibitors, malaria aminopeptidase, primary screen, biochemical, QFRET, recombinant enzyme | AID 1822, 2009 | M18 aspartyl aminopeptidase (Plasmodium falciparum 3D7) | 290,000 compounds, 1.2% hits | H-Glu-NHMec fluorogenic cleavage | inhibition, % at 7.35 µM;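 active = inhibition above the campaign mean inhibition over all tested compounds plus 3 SD, cut at about 28% in these data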;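 note: 0% = plate median of test compound wells and 100% = 2 mM ZnCl2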
# PolyA inh: polyadenylation inhibitors in yeast reporter cells, primary screen, luminescence, S. cerevisiae; AID 1875, 2009; 300,000 compounds, 0.02% hits; activity score, % at 12 µM; S. cerevisiae SKY197-pL101 polyadenylation reporter, beta-gal luminescence; efflux-impaired pdr1/pdr3 knockout yeast; score 100 = 6 SD above DMSO;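 active = lowest replicate activity score at least 50, where 100 means six control SD above control mean; inconclusive = lowest score under 50 but half or more replicates reach 50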;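 note: yeast exposed to compound for 9 h at 30 °C; higher score means more reporter readthrough which indicates perturbed polyadenylation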
# IDE act: human IDE activators in live cells, primary screen, fluorescence polarization, HEK cells, FAbeta-B substrate; FAbeta-B cleavage; 0% vehicle, 100% cell-free pure enzyme wells; activation, % at 5.96 µM; 340,000 compounds, 0.073% hits;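 active = activation above the mean of all tested compounds plus 3 SD, set per screening campaign, cut at about 17% in these data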
# PfM18AAP inh-2: PfM18AAP inhibitors, malaria aminopeptidase, confirmation, biochemical, QFRET, recombinant enzyme, triplicate. shares compounds with PfM18AAP inh-1. inhibition, % at 7.35 µM. 2,400 compounds, 28% hits. H-Glu-NHMec fluorogenic cleavage;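 active = mean inhibition over replicate wells above the hit cutoff set for the earlier primary screen, cut at about 29% in these data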;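 note: 0% = median of test compound wells and 100% = 2 mM ZnCl2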
# CTSL1 counter: cathepsin L1 inhibitors, retest, confirmation, counter-screen for PFM18AAP inhibitor project, biochemical, QFRET, triplicate; purified cathepsin L1, Z-Leu-Arg-MCA fluorescence; 2,400 tested, under 10 active; shares compounds with PfM18AAP inh-1; inhibition, % at 5.96 µM; AID 2178, 2009;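 active = average inhibition across replicates above the hit cutoff set in the earlier primary screen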;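 note: 0% = median of test compound wells and 100% = Z-Phe-Ala-diazomethylketone 1 µM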
# Target sequence (P07711 whole entry, looked up): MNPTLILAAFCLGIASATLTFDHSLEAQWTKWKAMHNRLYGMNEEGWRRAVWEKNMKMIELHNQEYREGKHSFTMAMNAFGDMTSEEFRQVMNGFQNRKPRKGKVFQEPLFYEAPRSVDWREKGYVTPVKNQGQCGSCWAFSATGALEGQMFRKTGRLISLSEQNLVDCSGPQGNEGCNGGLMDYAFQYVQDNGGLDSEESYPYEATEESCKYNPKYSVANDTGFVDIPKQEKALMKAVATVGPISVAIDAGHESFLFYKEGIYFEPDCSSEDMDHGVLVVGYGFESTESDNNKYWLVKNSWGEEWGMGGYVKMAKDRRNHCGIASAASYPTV
# Starred values were filed as active, the others as inactive; ? = inconclusive; . = no result given. Hits are enriched below; roughly 4.1% of the tested compounds scored in any of these assays.
SMILES,IDE inh,ALR inh,CaV13 ICDI inh,PfM18AAP inh-1,PolyA inh,IDE act,PfM18AAP inh-2,CTSL1 counter
O=C(NNc1ccc(Cl)nn1)c1ccc(Cl)cc1,-1.4,0.1,-15.1,38.4*,-5.8,-2.5,-3.6,-1.6
Oc1c(C(c2ccccc2)N2CCc3ccccc3C2)sc2ncnn12 (stereo not drawn),0.3,43.1,-4.9,58.2*,-2.9,5.5,17.6,1.7
CC(C)c1onc(C(=O)NCc2ccccc2)c1[N+](=O)[O-],-2.8,2.9,-5.6,8.6,10.0,3.4,.,.
CCN1C(=O)N(C)C(N(O)C(=O)NC)C1(C)C (stereo not drawn),1.3,.,-1.4,41.8*,17.2,0.1,-58.8,-4.5
N#C/C(=C\c1ccc(O)c(O)c1)C(=O)N1CCCC1,3.6,99.6*,-0.2,56.2*,-10.6,-1.0,20.8,3.1
CCOC(=O)Cn1nnnc1C(CC)N(Cc1cccs1)Cc1cc2cc(C)ccc2[nH]c1=O (stereo not drawn),-2.4,-3.7,-5.9,-6.8,0.4,-4.2,.,.
O=C(CNC(=O)c1ccccn1)N=Nc1c(O)[nH]c2ccccc12,-1.7,.,-2.4,50.6*,18.3,3.4,27.9,-0.3
COc1ccc(C2CC(=O)C(c3ccc(Br)cc3)=CN2Cc2ccccc2)cc1 (stereo not drawn),.,.,-4.1,.,.,.,.,.
N#Cc1c(/N=C/c2cccs2)sc2c1CCCCC2,-6.5,94.8*,-4.2,34.1*,-20.0,8.1,-23.4,7.3
CC(C)(CNC(=O)c1cc([N+](=O)[O-])ccc1N1CCC(Cc2ccccc2)CC1)N1CCOCC1,-5.3,-42.1,-6.1,.,.,-6.2,.,.
CCC(C)(C)C1CCC2(CC1)NC(=O)N(CC(=O)N1CCN(S(=O)(=O)c3cc(C)ccc3C)CC1)C2=O (stereo not drawn),0.7,-1.1,-2.2,4.1,10.8,2.4,.,.
O=C(O)C1CCC(c2ccc(-c3ccccc3)cc2)CC1 (stereo not drawn),-2.2,-6.4,-1.7,-15.4,17.0,2.2,.,.
COc1ccc(NC(=O)c2cccc([N+](=O)[O-])c2)cc1,2.8,7.9,-4.3,4.5,-9.8,3.8,.,.
Clc1ccc(N=c2ssnc2Cl)nc1,9.0,36.9,-19.4,38.7*,-98.9,-9.2,23.5,-4.5
O=C(NCC(=O)N(c1ccccc1)C(C(=O)NC1CCCCC1)c1cccnc1)c1ccco1 (stereo not drawn),-2.2,1.0,-2.2,-4.6,-6.1,-0.6,.,.
Cc1cc(C)nc(NNC2=CC(=[N+]3CCCC3)CCC2)n1,3.1,46.9,-2.0,56.9*,-0.8,4.3,45.3*,2.7
CC(C(=O)NC1CCCCCC1)c1ccc([N+](=O)[O-])cc1 (stereo not drawn),3.8,0.3,2.6,-2.0,-6.7,3.6,.,.
Cc1cc(/C=N/Nc2ccc([N+](=O)[O-])cn2)c(C)n1-c1ccccc1,2.5,1.5,.,51.1*,-1.1,4.2,-19.9,3.2
CCOC(=O)Cc1csc(NC(=O)c2ccc(N3CCOCC3)cc2[N+](=O)[O-])n1,-6.9,-1.6,-3.2,.,.,2.2,.,.
O=C(CN1CCN(c2ccc(O)cc2)CC1)Nc1ccc2c(c1)OCCO2,4.7,77.7*,2.9,38.2*,-12.4,4.0,-1.5,5.2
O=S(=O)(Nc1cccc2ccccc12)c1ccccc1F,-1.2,21.1,-7.3,2.6,3.1,5.6,.,.
O=C1NC(=O)C(c2ccccc2[N+](=O)[O-])=C1Nc1ccc(O)c(Cl)c1,-1.5,99.0*,-4.8,40.3*,11.5,6.6,-81.0,-3.6
COc1ccccc1OC(=O)CCc1nc2ccccc2s1,5.3,-4.5,-6.7,37.6*,-1.8,-1.6,-8.7,-1.4
CCC1CCCCN1C(=S)NN=C(C)c1ccccn1 (stereo not drawn),.,.,-10.5,.,.,.,.,.
Cc1ccc(CNC(=O)COC(=O)c2ccc(S(=O)(=O)NCc3ccco3)cc2)cc1,-1.1,1.3,-2.2,.,.,2.8,.,.
SMILES,IDE inh,ALR inh,CaV13 ICDI inh,PfM18AAP inh-1,PolyA inh,IDE act,PfM18AAP inh-2,CTSL1 counter
CS/C(N)=N/N=C/c1cc(C)ccc1O,-1.6,-12.0,-3.8,26.0,-9.4,7.6,.,.
COc1ccccc1NS(=O)(=O)c1cc(NC(=O)c2cccs2)ccc1N1CCCC1,11.2,-4.6,-15.2,36.1*,4.9,-5.9,-4.0,3.4
CC(=O)C1=C(C)Nc2cc(C(F)(F)F)ccc2S1,2.1,.,.,35.7*,-0.4,8.9,-4.2,-1.4
Cn1c(=O)c2c(-c3ccccc3)n(-c3ccc(N)cc3)cc2n(C)c1=O,.,.,-5.6,.,.,.,.,.
Cc1cc(C)nc(-n2nc(C)c(Br)c2Nc2ccc(Br)cc2)n1,2.4,-3.0,-5.4,2.9,-6.0,3.4,.,.
CCC(C)(C)n1nnnc1C(c1ccccc1F)N1CCN(C(=O)c2ccco2)CC1 (stereo not drawn),-7.6,.,-2.7,-9.5,7.5,3.2,.,.
COc1cccc(-c2nc(CS(=O)(=O)CC(=O)NCc3ccccc3)c(C)o2)c1,-0.5,.,-4.2,2.1,1.1,4.5,.,.
CC(=O)/C(=N\Nc1ccc(C)cc1)N1CCOCC1,3.6,98.7*,-5.2,55.2*,-27.6,-3.9,-46.4,5.9
COC(=O)Nc1nc(Sc2ncc(C(F)(F)F)cc2Cl)n[nH]1,0.9,-3.8,-14.7,69.5*,-4.8,-2.2,70.3*,-0.7
O=C(O)Cn1cc(/C=N/Nc2ccc([N+](=O)[O-])cn2)c2ccccc21,.,99.0*,-15.3,52.7*,10.9,4.8,-19.8,-0.9
CCCCNC(=O)C1=C(N)C(C(=O)Nc2ccc(C)c(S(=O)(=O)N3CCCCC3)c2)SC1=Nc1ccc(C)cc1C (stereo not drawn),-0.9,-0.8,-4.9,2.9,-12.3,-1.8,.,.
Cc1onc(-c2c(F)cccc2Cl)c1-c1ncc(-c2ccc(Cl)cc2)o1,.,.,-4.6,.,.,.,.,.
O=c1c(-c2ccc(O)cc2)coc2cc(O)cc(O)c12,-6.6,57.3,.,.,-10.8,4.7,.,.
COc1ccc2[nH]c(=O)c(CN(c3ccc(C)c(C)c3)S(C)(=O)=O)cc2c1,-4.0,-30.7,-6.3,-8.2,-10.8,-5.2,.,.
Cc1ccc(S(=O)(=O)NNC(=S)NC(=O)c2ccc([N+](=O)[O-])cc2)cc1,4.5,93.0*,-4.5,47.8*,9.0,-4.4,-11.3,9.1
